Drawing on PubChem BioAssay AID927 (National Center for Advancing Translational Sciences (NCATS), 2007), this text covers activity change, negative = inhibition and Potency for 28 molecules.

Among all 60,000 compounds or so, about 65 (0.1%) were called active. The call rests on the fitted dose curve; in most records, active means well fitted inhibition curve with a large enough effect; inconclusive means small, poorly fitted or top-dose-only effect; inactive means no such curve, though single readings can be large or run the other way. The entries come from a sample that favours actives as a whole. Entries that show only a call come without a potency.
Potency means the concentration at half of the fitted maximal effect.

In this test the target is Ubiquitin carboxyl-terminal hydrolase 2 (Homo sapiens) (UniProt O75604). Description: qHTS Assay for Inhibitors of Ubiquitin-specific Protease USP2a. Further: nearly all actives have a fitted effect of over 60% in size. Particulars: USP2a enzymatic assay; Potency: qHTS inhibition; series mostly up to 38.3 µM. The gist of the method: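 Coupled readout: USP2-cleaved Ub-PLA2 (20nM final) turns over NBD C6-HPC (20uM final), Ex 460nm/Em 535nm after 2.5 h, time-zero read flagging artifacts. Enzyme (20nM final, pH 8.0 Tris) given 30 min RT with compound first; NEM defines full inhibition.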
Ubiquitin carboxyl-terminal hydrolase 2 (Homo sapiens), sequence (O75604 whole entry, looked up): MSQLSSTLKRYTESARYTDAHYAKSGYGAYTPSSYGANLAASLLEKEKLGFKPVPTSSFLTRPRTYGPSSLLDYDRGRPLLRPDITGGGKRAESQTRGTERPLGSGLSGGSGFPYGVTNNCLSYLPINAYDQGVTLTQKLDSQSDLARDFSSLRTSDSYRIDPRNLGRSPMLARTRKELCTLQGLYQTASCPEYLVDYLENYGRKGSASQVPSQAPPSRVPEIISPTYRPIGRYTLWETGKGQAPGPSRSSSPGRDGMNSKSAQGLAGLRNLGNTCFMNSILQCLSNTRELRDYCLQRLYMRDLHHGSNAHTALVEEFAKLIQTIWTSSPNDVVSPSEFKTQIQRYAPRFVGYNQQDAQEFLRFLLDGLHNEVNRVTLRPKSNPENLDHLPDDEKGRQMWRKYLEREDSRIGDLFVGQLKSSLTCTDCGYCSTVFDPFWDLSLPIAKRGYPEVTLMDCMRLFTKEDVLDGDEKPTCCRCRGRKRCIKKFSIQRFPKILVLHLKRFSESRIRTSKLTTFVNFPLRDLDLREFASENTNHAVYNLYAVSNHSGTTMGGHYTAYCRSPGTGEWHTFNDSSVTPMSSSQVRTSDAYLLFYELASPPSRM
(In qHTS, concentration-response curves come from the screen itself.)
Regarding `CCOC(=O)c1cc2c(n(-c3ccc(C)cc3)c1=O)CCCC2=O`, the activity change, negative = inhibition entry is “inactive”.

As for `Cc1cc(NC(=O)CSc2nnc(-c3ccc(Cl)s3)o2)no1`, the activity change, negative = inhibition result was “inactive”.

Turning to `COCCn1c(=O)c(-c2cc(F)cc(F)c2)nc2cnc(N3CCNCC3)nc21`, the activity change, negative = inhibition result is “inactive”.

With `Cc1ccc(NC(=O)C2CC(c3ccc(F)cc3)=NO2)cc1` (stereo not drawn), the activity change, negative = inhibition result is “inactive”.

On to `Cc1cccc2c3c(ccc12)C1=C(C(=O)C3=O)C(C)CO1` (stereo not drawn), for which the activity change, negative = inhibition result is “inactive”.

With `CC1(C)C=CC(=O)[C@]2(C)C1CC(=O)[C@]1(C)C2CC[C@@]2(C)C(c3ccoc3)OC(=O)C3OC321` (stereo partly drawn), the activity change, negative = inhibition result was “inactive”.

Consider `Cc1oc(-c2ccccc2F)nc1CS(=O)(=O)CC(=O)NCCCN(C)C1CCCCC1`, for which the activity change, negative = inhibition result was “inactive”.

On to `CN1CCCc2cc(C#N)c(=O)[nH]c21`, for which the activity change, negative = inhibition is 2.48% [at 7.66 µM] (inactive).

Consider `CC1OC(OCC2OC(Oc3c(-c4ccc(O)c(O)c4)oc4cc(O)cc(O)c4c3=O)C(O)C(O)C2O)[C@@H](O)C(O)C1O` (stereo partly drawn), for which the activity change, negative = inhibition entry was “inactive”.

Take `CC(C)NC(=O)N1CCCC2(CCN(C(=O)c3cccn3C)CC2)C1`: the Potency is 10 µM (active).

Turning to `CC(Sc1nncs1)C(=O)NCc1ccc2c(c1)OCO2` (stereo not drawn), the activity change, negative = inhibition entry is “inactive”.

Consider `CCOC(=O)C1C(=O)OC2(CCCC2)C1C(=O)OCC` (stereo not drawn), for which the activity change, negative = inhibition result was “inactive”.

Regarding `O=C1NC(c2cc3c(cc2Cl)OCO3)Oc2ccccc21` (stereo not drawn), the activity change, negative = inhibition entry was “inactive”.

On to `CCOC(=O)N1CCN(C(=O)COc2ccc(Br)cc2)CC1`, for which the activity change, negative = inhibition is 10.7% [at 7.66 µM] (inactive).

As to `CSCCC(NC(=O)c1ccc(=O)n(C)n1)c1nc2ccccc2[nH]1` (stereo not drawn), the activity change, negative = inhibition result was “inactive”.

Regarding `CC1CCN(C(=O)Cn2cc(C(=O)c3ccco3)c3ccccc32)CC1`, the activity change, negative = inhibition result is “inactive”.

For `Nc1nc2c(nc(Cl)n2C2OC(CO)C(O)C2O)c(=O)[nH]1` (stereo not drawn), the activity change, negative = inhibition entry was “inactive”.

For `Cc1cc(=O)[nH]c(=S)[nH]1`, the activity change, negative = inhibition entry is “inactive”.

For `COc1cccc(C2/C(=C(/O)c3ccc(F)cc3)C(=O)C(=O)N2CCN(C)C)c1` (stereo not drawn), the activity change, negative = inhibition is 4.13% [at 7.66 µM] (inactive).

Regarding `O=C(O)c1ccc(F)c(S(=O)(=O)Nc2ccccc2)c1`, the activity change, negative = inhibition result is “inactive”.

As for `CCCn1c(O)c(CN2CCCC(C)C2)c(C)c(C#N)c1=O` (stereo not drawn), the activity change, negative = inhibition entry was “inactive”.

In the case of `CN(C)c1cc(N)c2ccccc2n1` (tested in a mixture with another compound), the activity change, negative = inhibition entry was “inactive”.

Take `COc1ccccc1CCn1c(=O)c(-c2cn(C)c3ccccc23)nc2cncnc21`: the activity change, negative = inhibition entry is “inactive”.

Turning to `COC(=O)[C@H](C)NC(=O)Nc1ccc(OC(F)(F)F)cc1`, the activity change, negative = inhibition result was “inactive”.

As to `CCCc1[nH]nc2c1C(C1CC=CCC1)C(C#N)=C(N)O2` (stereo not drawn), the activity change, negative = inhibition result is “inactive”.

As for `CC1(C)CC(=O)C(C=NCCC2=CCCCC2)=C(O)C1`, the activity change, negative = inhibition was 6.05% [at 7.66 µM] (inactive).

Turning to `Cc1ccc(C)c(NC(=O)C2CC(=O)N(C(C)C)C2)c1` (stereo not drawn), the activity change, negative = inhibition result was “inactive”.

For the molecule `COCCCN1C(=O)C(=O)/C(=C(/O)c2ccc3c(c2)CC(C)O3)C1c1cccnc1` (stereo not drawn), the activity change, negative = inhibition result is “inactive”.
